Results on 92 compounds are retold here after PubChem BioAssay AID624037 (The Scripps Research Institute Molecular Screening Center, 2012).

The whole screen tested about 360,000 compounds, of which about 700 (0.19%) were called active.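 How the source made its calls: active means activation above the run's mean over test compounds plus 3 SD (cut at about 23% in these data); inactive means the rest.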 What follows is part of a selection rich in actives, with near analogues and random picks from the rest.

Muscarinic acetylcholine receptor M5 (Homo sapiens), sequence (P08912 whole entry, looked up): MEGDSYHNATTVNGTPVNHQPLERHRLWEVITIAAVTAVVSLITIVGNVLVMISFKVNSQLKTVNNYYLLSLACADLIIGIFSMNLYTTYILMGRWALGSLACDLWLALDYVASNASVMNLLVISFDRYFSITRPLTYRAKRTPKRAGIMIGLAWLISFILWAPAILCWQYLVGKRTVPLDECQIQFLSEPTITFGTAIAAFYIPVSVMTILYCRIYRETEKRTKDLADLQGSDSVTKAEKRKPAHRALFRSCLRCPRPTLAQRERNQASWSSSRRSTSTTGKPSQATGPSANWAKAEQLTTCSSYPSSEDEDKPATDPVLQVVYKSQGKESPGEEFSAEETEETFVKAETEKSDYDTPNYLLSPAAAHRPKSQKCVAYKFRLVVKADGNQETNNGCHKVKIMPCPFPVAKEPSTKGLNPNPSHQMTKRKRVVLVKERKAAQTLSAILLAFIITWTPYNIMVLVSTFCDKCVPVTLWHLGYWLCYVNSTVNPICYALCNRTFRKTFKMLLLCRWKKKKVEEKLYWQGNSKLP

This assay addresses Muscarinic acetylcholine receptor M5 (Homo sapiens) (UniProt P08912). In words: human M5 muscarinic receptor agonists, primary screen, CHO-K1 cells, Fluo-8 calcium fluorescence (AID 624037).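 Further: signal is peak over basal fluorescence ratio across the kinetic read.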 The conditions noted are these: CHO-K1 hM5 cells, at 3 µM, hits give high values, 0% DMSO wells, 100% maximal acetylcholine response.
Take `O=C1c2ccccc2C(=O)N1CCOc1ccc(F)cc1`: the activation is 11.9% (inactive).

With `CCN(C(=O)COC(=O)c1cc(NS(=O)(=O)c2ccc(Cl)c([N+](=O)[O-])c2)ccc1O)C1CCCCC1`, the activation is 2.95% (inactive).

As to `CN(C)c1cc(N)c2ccccc2n1` (tested in a mixture with another compound), the activation is -6.58% (inactive).

`Cc1cc(OCC(=O)N(C)c2c(N)n(Cc3ccccc3)c(=O)[nH]c2=O)c(C(C)C)cc1Cl`: the activation is -1.72% (inactive).

As to `O=C(CCN1C(=O)[C@H]2CC=CC[C@H]2C1=O)NCc1nc(-c2ccccc2)no1`, the activation was 0.28% (inactive).

For the compound `O=C(Cn1cc(C(=O)C2CC2)c2ccccc21)Nc1ccccc1Cl`, the activation is 1.64% (inactive).

In the case of `CCC(=C/c1sc2ccc3ccccc3c2[n+]1C)/C=C1\Sc2ccc3ccccc3c2N1C`, the activation was 1.63% (inactive).

Take `O=C(CCCN=C1NS(=O)(=O)c2ccccc21)OCC(=O)c1ccc(F)c(F)c1`: the activation is 37.2% (active).

Take `Cc1cc(C)c2c(c1)cc(C)c1nnc(SCC(=O)Nc3cc(C)on3)n12`: the activation was 3.15% (inactive).

Take `CC(C)C(=O)Nc1ccc2c3c(cccc13)CC2`: the activation was -5.26% (inactive).

On to `Nc1ccc2c(c1)C(=Cc1cccnc1)c1ccccc1-2`, for which the activation was -7.37% (inactive).

Take `COC(=O)c1sc(N)c(C(=O)OC)c1COC(=O)CNS(=O)(=O)c1ccc(C)cc1`: the activation was 1.46% (inactive).

As to `CCCCC(=O)N1CC2(C)CN(C(=O)CCCC)CC(C)(C1)C2=O`, the activation was 1.44% (inactive).

Turning to `COc1cc(=O)[nH]c(=O)n1C(=O)Cc1ccccc1`, the activation was -1.68% (inactive).

Turning to `COc1ccc(C)cc1NC(=O)CSc1nnc(CC(=O)Nc2ccccc2F)n1C`, the activation was -1.92% (inactive).

As to `O=C(COc1ccc(F)cc1)N(CC1=CCS(=O)(=O)C1)c1ccccc1`, the activation was -3.65% (inactive).

In the case of `Cc1cccc(C)c1-n1nnnc1C1(C)CCC(=O)N1CCOc1ccccc1` (configuration not stated), the activation is 4.47% (inactive).

Regarding `O=C(Oc1ccc(C(=S)N2CCOCC2)cc1)c1ccc(F)cc1`, the activation is 3.46% (inactive).

As to `CCCCCCSc1nsc(N)n1`, the activation is -2.92% (inactive).

As to `CC(C)(C)OC(=O)C[C@@H]1C/C=C\C[C@@H](CC(=O)NCCO)C(=O)N[C@H](Cc2c[nH]c3ccccc23)COC1=O`, the activation was -0.08% (inactive).

Take `COc1ccc(Cl)cc1NC(=O)CCS(=O)(=O)c1cc2c(cc1C)NC(=O)CO2`: the activation is 38% (active).

On to `N#CC1(Nc2ccc3c4c(cccc24)CC3)CCCCC1`, for which the activation was 37.2% (active).

In the case of `COc1cc(OC)c(-n2cc(-c3ccc(Cl)cc3)[nH]c2=O)cc1Cl`, the activation is 42.8% (active).

Consider `COc1ccccc1C(=O)Oc1ccc(N2C(=O)CCC2=O)cc1`, for which the activation was -1.29% (inactive).

As to `CCOC(=O)[C@]12CCCC=C1N(CCC1=CCCCC1)C(=O)[C@H](CC(=O)N1CCCCC1)C2`, the activation is 2.91% (inactive).

Regarding `C[C@@H]1CN([C@@H](C)CO)S(=O)(=O)c2ccc(-c3ccc(C(=O)N(C)C)cc3)cc2O[C@@H]1CN(C)Cc1ccccc1C(=O)O`, the activation was -0.69% (inactive).

As to `O=C1/C(=C/c2ccc3c(c2)OCO3)Oc2cc(OCC(=O)N3CC(O)C[C@H]3C(=O)O)ccc21` (some centres not stated), the activation is 0.73% (inactive).

For `COc1ccc(COC(=O)c2ccc(Cl)c(S(=O)(=O)N3CCOCC3)c2)cc1F`, the activation was -0.05% (inactive).

Turning to `COc1ccc(-n2c(C)csc2=S)cc1`, the activation is -0.99% (inactive).

Take `O=C(NCCSc1ncc(-c2ccccc2)[nH]1)c1ccco1`: the activation is -1.14% (inactive).

`CCC1(C(=O)c2ccccc2)C(c2cccc([N+](=O)[O-])c2)C1(C(=O)OC)C(=O)OC` (configuration not stated): the activation is -4.52% (inactive).

Turning to `CSCCC(NC(=O)COc1ccccc1)C(=O)N(C)CC(=O)Nc1ccc(C)cc1` (configuration not stated), the activation is 0.98% (inactive).

Take `COc1ccc(-c2onc(C)c2-c2ccc3c(c2)OCCO3)c(O)c1`: the activation is 12.5% (inactive).

In the case of `CCC(C)(C)NC(=O)CN(C(=O)CCC(=O)Nc1nccs1)c1ccc2c(c1)OCO2`, the activation was -2.1% (inactive).

For the compound `COc1ccc(C(C[N+](=O)[O-])n2nc(C)cc2C)cc1` (configuration not stated), the activation is 1.97% (inactive).

Take `CCOc1ccc(C(=O)NC(=S)Nc2ccc(N3CCOCC3)c(Cl)c2)cc1[N+](=O)[O-]`: the activation is -0.99% (inactive).

On to `CC(C)[C@H](NC(=O)Nc1ccc(S(N)(=O)=O)cc1)C(=O)O`, for which the activation is -2.17% (inactive).

In the case of `Cc1ccc(S(=O)(=O)N2CCCC2CO)cc1` (configuration not stated), the activation is 1.95% (inactive).

As to `O=C(NCc1cccc(Cl)c1)C1=CC=CN2CCS(=O)(=O)N=C12`, the activation was -4.02% (inactive).

Regarding `CN1C(=O)c2cccc3c(N)ccc(c23)C1=O`, the activation is 45.7% (active).

Turning to `C/C=C/c1ccc(OCC(=O)OCC(=O)Nc2c(C)nn(-c3ccccc3)c2C)c(OC)c1`, the activation is 0.8% (inactive).

`CCOC(=O)N1CCN(C(=O)C[C@@H]2C[C@@]3(C(=O)OC)CCCCC=C3N(CCC3=CCCCC3)C2=O)CC1`: the activation is 24% (active).

On to `COc1ccc(OCCCn2cccc2/C=C2/C(=N)N3OC(C)=CC3=NC2=O)cc1`, for which the activation was 0.09% (inactive).

Consider `Cc1cccc2c1N(CCOc1ccccc1)C(=O)C2=O`, for which the activation was 30.5% (active).

As to `CCn1c(C(C)C)n[nH]c1=S`, the activation was 1.36% (inactive).

With `COC(=O)CSc1snnc1-c1ccc(Cl)c(Cl)c1`, the activation was -7.41% (inactive).

With `CN(C(=O)CN(CCO)CC(=O)N(C)C(C)(C)Cc1ccccc1)C(C)(C)Cc1ccccc1`, the activation was 39.7% (active).

Take `Cc1ccc(CNC(=O)C(=O)c2cn(CC(=O)N3CCOCC3)c3ccccc23)cc1`: the activation is -1.51% (inactive).

Consider `CCc1ccc(NC(=O)Cn2nnc(C(=O)NCc3ccc4c(c3)OCO4)c2N)cc1`, for which the activation is -3.78% (inactive).

In the case of `Cc1ccsc1C1C(C#N)=C(N)OC2=C1C(=O)CC(C)(C)C2` (configuration not stated), the activation was -3.66% (inactive).

Consider `Clc1ccc(C2=CSC3=Nc4cccc5cccc(c45)N23)cc1`, for which the activation was -0.82% (inactive).

On to `CCN(CC)c1ccc(NC(=O)CN2C(=O)NC3(CCc4ccccc43)C2=O)cc1` (configuration not stated), for which the activation is 2.57% (inactive).

For the compound `C=CCC(NC(=O)Cc1ccccc1)C(=O)NCCC` (configuration not stated), the activation was 1.37% (inactive).

`O=C(NCCN=C1NS(=O)(=O)c2ccccc21)c1ccc(S(=O)(=O)N2CCOCC2)cc1`: the activation was -1.87% (inactive).

For the compound `N#CC1(Nc2ccc(-c3ccc(Cl)cc3)cc2)CCCC1`, the activation was -3.18% (inactive).

Turning to `CNC(=O)C1CN(C(=O)c2cccc(S(=O)(=O)N3CCc4ccccc43)c2)c2ccccc2O1` (configuration not stated), the activation is 2.34% (inactive).

For `COc1ccccc1/C=C/CN1CCC(CO)(Cc2ccccc2)CC1`, the activation is 0.17% (inactive).

Turning to `CCOc1ccc(NC(=O)CN(C)C(=O)COc2cccc(CC)c2)cc1OCC`, the activation was -0.57% (inactive).

For `Cc1nnc(SCC(=O)Nc2ncc3c(n2)CC(C)(C)CC3=O)s1`, the activation was -1.69% (inactive).

As to `Cc1nccn1CCCNC(=O)CC1C(=O)NCCN1Cc1ccc(Cl)c(F)c1` (configuration not stated), the activation was -2.66% (inactive).

Regarding `CCOc1ccc(NC(=O)N(CC(C)C)CC(C)C)cc1`, the activation was -3.79% (inactive).

As to `Cc1ccc(NC(=O)C(C)c2cccc(C(=O)c3ccccc3)c2)cc1` (configuration not stated), the activation was 5.38% (inactive).

Consider `Cc1ccc(Cn2c(C)c(C(=O)NCc3ccccc3C(F)(F)F)sc2=O)cc1`, for which the activation is -2.26% (inactive).

Regarding `Cc1cc2c(cc1S(=O)(=O)CCC(=O)NCc1ccccc1)OCC(=O)N2`, the activation was 0.35% (inactive).

With `CC(=O)Oc1ccc(Cn2c(C)c(C(=O)NCc3ccc(C#N)cc3)sc2=O)cc1`, the activation was 47.2% (active).

Consider `C[C@@H]1CN([C@H](C)CO)S(=O)(=O)c2ccc(C#CC3CCCCC3)cc2O[C@H]1CN(C)C(=O)Cc1ccncc1`, for which the activation is 1.87% (inactive).

In the case of `COC(=O)[C@]12CCCCC=C1N(CCC1=CCCCC1)C(=O)[C@H](CC(=O)N1CCSCC1)C2`, the activation was 0.77% (inactive).

For `C/C(=C/C(=O)N1CCN(C)CC1)C(=O)O`, the activation is -1.65% (inactive).

`CN(C)c1ccc(/C=C2\NC(=S)N(Cc3ccccc3)C2=O)cc1`: the activation is 41.4% (active).

Turning to `Cc1csc(=O)n1CC(=O)OCC(=O)N(CC(C)C)c1c(N)n(Cc2ccccc2)c(=O)[nH]c1=O`, the activation was 3.34% (inactive).

`COCCN(C(=O)CCC(=O)Nc1ccccn1)C(C(=O)NCCC(C)C)c1ccc(OC)cc1` (configuration not stated): the activation was -1.86% (inactive).

As to `CC1=CC2=NC(=O)/C(=C/c3coc4ccccc4c3=O)C(=N)N2O1`, the activation is 38.9% (active).

On to `CC(=O)C[C@@H]1OC[C@H](CO)N1S(=O)(=O)c1ccc(C)cc1`, for which the activation is 4.39% (inactive).

Regarding `O=C(O)c1ccc2c(=O)n3c(nc2c1)/C(=C/c1ccc(OC(F)F)cc1OC(F)F)CC3`, the activation is -3.87% (inactive).

`Cc1ccccc1NC(=S)NC(=O)Cc1ccc(Cl)cc1`: the activation is 25.7% (active).

On to `CCCS(=O)(=O)N1CCN(C(=O)c2cccs2)CC1`, for which the activation is 2.49% (inactive).

For `O=C(NCC12CC3CC(C1)CC(CNC(=O)N1CCCC1)(C3)C2)N1CCCC1`, the activation was 2.96% (inactive).

In the case of `COc1cccc(-c2cnc3c(NC(C)=O)cc(-c4cc(F)ccc4OC)cn23)c1`, the activation is -1.59% (inactive).

Turning to `COc1cc(NC(=S)NCCSc2ccc(C)cc2)cc(OC)c1`, the activation is 0.65% (inactive).

Consider `O=[N+]([O-])/C=C1\CCCCCN1`, for which the activation is -0.84% (inactive).

For the compound `C=CC[n+]1c(-c2ccc(C)cc2)csc1NNC(=O)Nc1ccccc1`, the activation was 0.82% (inactive).

Consider `Cc1ccc(O)c(/C=N/NC(=O)COc2ccc3c(C)cc(=O)oc3c2)c1`, for which the activation was -0.84% (inactive).

Take `CC/C(=N\NC(=O)c1c(C)nc2ccccn12)c1ccc(Cl)cc1`: the activation is -4.55% (inactive).

In the case of `COc1ccc(NC(=O)CCS(=O)(=O)c2cc3c(cc2Cl)NC(=O)CO3)cc1OC`, the activation is -3.81% (inactive).

As to `CC(=O)Nc1cccc(-c2cc3nc(NCc4cccnc4)n(C)c(=O)c3s2)c1`, the activation was 0.81% (inactive).

With `Cc1nc(C(=O)Nc2ccc(Cl)cc2)sc1C1(C)CC(c2ccccc2)=NO1` (configuration not stated), the activation was 1.09% (inactive).

Take `CCOC(=O)c1sc(NC(=O)CSc2nc(C)cc(C(F)(F)F)n2)c(C#N)c1C`: the activation was -3.97% (inactive).

Regarding `CC(C[N+](C)(C)C)OC(N)=O` (configuration not stated), the activation was 96.3% (active).

Turning to `COc1cc(C(=S)NCc2ccccc2)cc(Br)c1O`, the activation was -4.14% (inactive).

As to `O=C(Nc1cccc(Cl)c1)c1cc(S(=O)(=O)N2CCCCC2)c[nH]1`, the activation was 4.63% (inactive).

Regarding `O=c1ccc(S(=O)(=O)N2CCCC2)cn1Cc1nc(-c2ccccc2)no1`, the activation is -5.43% (inactive).

As to `Cc1ccc2c(c1)C(O)(CC(=O)c1cccc(-n3cccc3)c1)C(=O)N2` (configuration not stated), the activation is 3.01% (inactive).
